Paper PMC11995724, “Antibiotic target discovery by integrated phenotypic and activity-based profiling of electrophilic fragments” (Cell chemical biology, 2025)
Among all 3,200 compounds or so, about 75 (2%) showed an effect of 50% or more. This excerpt belongs to a sample that is enriched for strong results.

These compounds were tested on T1, S. aureus MSSA476. Conditions: relative growth, OD600, TSB; 25 µM; inhibitor.
T1 construct: MSSA476
Parameters: species or system S. aureus MSSA476 (TSB) or V. cholerae SAD30 (LB); 384-well bacterial growth screen at 25 uM, OD600 relative to DMSO control
`CS(=O)(=O)NCCc1ccc(C(=O)CCl)cc1` [10-D06, N-{2-[4-(2-chloroacetyl)phenyl]ethyl}methanesulfonamide] was tested, and the “% of control remaining” value was 79.375%.
For `Cn1cc(C(=O)CCl)nn1` [10-M19, 2-chloro-1-(1-methyl-1H-1,2,3-triazol-4-yl)ethan-1-one], the “% of control remaining” value was 87.5%.
With `N#Cc1ccc(N2C(=O)C=CC2=O)cc1` [10-B09, 4-(2,5-dioxo-2,5-dihydro-1H-pyrrol-1-yl)benzonitrile] the “% of control remaining” value was 133.438%.
In the case of `C=CC(=O)N(C)CC(=O)Nc1ccc(N2C[C@@H](C)O[C@@H](C)C2)cc1` [3-H08, N-[({4-[(2R,6S)-2,6-dimethylmorpholin-4-yl]phenyl}carbamoyl)methyl]-N-methylprop-2-enamide], the “% of control remaining” value is reported as 117.719%.
`CS(=O)(=O)N1CCCc2cc(C(=O)CCl)ccc21` [10-H19, 2-chloro-1-(1-methanesulfonyl-1,2,3,4-tetrahydroquinolin-6-yl)ethan-1-one] was tested, and the “% of control remaining” value was 1.5625%.
`Cc1cc(NC(=O)CCl)c([N+](=O)[O-])cc1C` [4-F21, 2-chloro-N-(4,5-dimethyl-2-nitrophenyl)acetamide] was tested, and the “% of control remaining” value was 87.2797%.
For `NS(=O)(=O)c1ccc(CNC(=O)CCl)cc1` [4-P12, 2-chloro-N-[(4-sulfamoylphenyl)methyl]acetamide], the “% of control remaining” value was 97.1891%.
`O=C1C=CC(=O)N1c1ccc2ccccc2c1` [10-D07, 1-(naphthalen-2-yl)-2,5-dihydro-1H-pyrrole-2,5-dione] was tested, and the “% of control remaining” value was 3.125%.
`N#CC(C(=O)CCl)=C1Nc2cc(Cl)ccc2S1` [10-O08, 4-chloro-2-(5-chloro-2,3-dihydro-1,3-benzothiazol-2-ylidene)-3-oxobutanenitrile] was tested, and the “% of control remaining” value was 100%.
With `CCNC(=O)C(C#N)=Cc1ccc(OC(F)F)cc1` [8-E05, 2-cyano-3-[4-(difluoromethoxy)phenyl]-N-ethylprop-2-enamide] the “% of control remaining” value was 113.527%.
In the case of `O=C1C=CC(=O)N1c1ccccc1F` [10-D17, 1-(2-fluorophenyl)-2,5-dihydro-1H-pyrrole-2,5-dione], the “% of control remaining” value is reported as 118.75%.
With `O=C(CCl)c1ccccn1` [10-J03, 2-chloro-1-(pyridin-2-yl)ethan-1-one] the “% of control remaining” value was 51.875%.
With `Cc1cc(C(=O)CCl)c(C)n1-c1ccc(S(N)(=O)=O)cc1` [10-N14, 4-[3-(2-chloroacetyl)-2,5-dimethyl-1H-pyrrol-1-yl]benzene-1-sulfonamide] the “% of control remaining” value was 121.875%.
`N#CC(=Cc1ccc(C(F)(F)F)cc1)C(=O)Nc1ccccc1` [9-I04, 2-cyano-N-phenyl-3-[4-(trifluoromethyl)phenyl]prop-2-enamide] was tested, and the “% of control remaining” value was 99.7753%.
With `O=C1C=CC(=O)N1CCc1ccccc1F` [10-G03, 1-[2-(2-fluorophenyl)ethyl]-2,5-dihydro-1H-pyrrole-2,5-dione] the “% of control remaining” value was 4.375%.
In the case of `C=CC(=O)N1CCC(c2ncc(C(=O)O)o2)CC1` [2-G19, 2-[1-(prop-2-enoyl)piperidin-4-yl]-1,3-oxazole-5-carboxylic acid], the “% of control remaining” value is reported as 116.275%.
`O=C(CCl)NCC(=O)Nc1nccs1` [5-G22, 2-chloro-N-{[(1,3-thiazol-2-yl)carbamoyl]methyl}acetamide] was tested, and the “% of control remaining” value was 86.3388%.
`Cc1cc(C(=O)C(C)Cl)c(C)n1-c1ccc(OC(F)F)cc1` (centres unmarked) [10-E10, 2-chloro-1-{1-[4-(difluoromethoxy)phenyl]-2,5-dimethyl-1H-pyrrol-3-yl}propan-1-one] was tested, and the “% of control remaining” value was 125.938%.
With `Cc1cc(C(=O)CCl)c(C)n1-c1ccc(C(C)C)cc1` [10-J12, 2-chloro-1-{2,5-dimethyl-1-[4-(propan-2-yl)phenyl]-1H-pyrrol-3-yl}ethan-1-one] the “% of control remaining” value was 5.3125%.
In the case of `Cn1c(=O)oc2cc(C(=O)CCl)ccc21` [10-F07, 6-(2-chloroacetyl)-3-methyl-2,3-dihydro-1,3-benzoxazol-2-one], the “% of control remaining” value is reported as 93.125%.
With `COc1ccc(C2=NN(C(=O)CCl)C(c3cccc(F)c3)C2)cc1` (centres unmarked) [6-P04, 2-chloro-1-[5-(3-fluorophenyl)-3-(4-methoxyphenyl)-4,5-dihydro-1H-pyrazol-1-yl]ethan-1-one] the “% of control remaining” value was 145.463%.
With `CN(C)c1ccc(C=C(C#N)C(=O)N2CCC2)cc1` [9-A14, 2-(azetidine-1-carbonyl)-3-[4-(dimethylamino)phenyl]prop-2-enenitrile] the “% of control remaining” value was 86.8914%.
With `C=CC(=O)NCc1ccc(C(=O)N2CCCOC(C)(C)C2)cc1` [3-N06, N-{[4-(2,2-dimethyl-1,4-oxazepane-4-carbonyl)phenyl]methyl}prop-2-enamide] the “% of control remaining” value was 118.764%.
`COc1ccc(N2C(=O)C=CC2=O)c(OC)c1` [10-J15, 1-(2,4-dimethoxyphenyl)-2,5-dihydro-1H-pyrrole-2,5-dione] was tested, and the “% of control remaining” value was 121.875%.
With `C=CC(=O)N1CCCN(C(=O)c2ccc(OC)cc2)CC1` [3-A21, 1-[4-(4-methoxybenzoyl)-1,4-diazepan-1-yl]prop-2-en-1-one] the “% of control remaining” value was 128.864%.
`O=C(CCl)N1CCOc2c1cccc2C(F)(F)F` [5-G08, 2-chloro-1-[8-(trifluoromethyl)-3,4-dihydro-2H-1,4-benzoxazin-4-yl]ethan-1-one] was tested, and the “% of control remaining” value was 0.3643%.
With `O=C(CCl)c1ccc2c(c1)-c1ccccc1C2` [10-H17, 2-chloro-1-(9H-fluoren-3-yl)ethan-1-one] the “% of control remaining” value was 1.875%.
With `COc1ccc(-c2csc(NC(=O)CCl)n2)cc1` [4-N06, 2-chloro-N-[4-(4-methoxyphenyl)-1,3-thiazol-2-yl]acetamide] the “% of control remaining” value was 111.291%.
`CC(Cl)C(=O)N(Cc1nnc(-c2ccccc2Cl)o1)C1CC1` (centres unmarked) [5-B17, 2-chloro-N-{[5-(2-chlorophenyl)-1,3,4-oxadiazol-2-yl]methyl}-N-cyclopropylpropanamide] was tested, and the “% of control remaining” value was 92.5319%.
For `C=CC(=O)NCc1nc(C2CC2)cs1` [2-A19, N-[(4-cyclopropyl-1,3-thiazol-2-yl)methyl]prop-2-enamide], the “% of control remaining” value was 138.207%.
`CCS(=O)(=O)N1CCc2cc(C(=O)CCl)ccc21` [10-E18, 2-chloro-1-[1-(ethanesulfonyl)-2,3-dihydro-1H-indol-5-yl]ethan-1-one] was tested, and the “% of control remaining” value was 0.3125%.
With `NC(=O)CCc1ccc(C(=O)CCl)cc1` [10-I03, 3-[4-(2-chloroacetyl)phenyl]propanamide] the “% of control remaining” value was 108.125%.
For `CC1CCN(C(=O)CCl)c2cc(Cl)ccc2S1` (centres unmarked) [4-G16, 2-chloro-1-(7-chloro-2-methyl-2,3,4,5-tetrahydro-1,5-benzothiazepin-5-yl)ethan-1-one], the “% of control remaining” value was 93.3778%.
In the case of `CC(C)CC(=O)Nc1ccc(C(=O)CCl)cc1` [10-N06, N-[4-(2-chloroacetyl)phenyl]-3-methylbutanamide], the “% of control remaining” value is reported as 1.25%.
With `CC1CSc2ccc(Cl)cc2N(C(=O)CCl)C1` (centres unmarked) [5-J05, 2-chloro-1-(7-chloro-3-methyl-2,3,4,5-tetrahydro-1,5-benzothiazepin-5-yl)ethan-1-one] the “% of control remaining” value was 95.4463%.
With `N#CC(C(=O)CCl)=C1Nc2ccccc2S1` [10-J04, 4-chloro-2-(2,3-dihydro-1,3-benzothiazol-2-ylidene)-3-oxobutanenitrile] the “% of control remaining” value was 43.75%.
With `O=C1CCCc2cc(C(=O)CCl)ccc2N1` [10-M20, 7-(2-chloroacetyl)-2,3,4,5-tetrahydro-1H-1-benzazepin-2-one] the “% of control remaining” value was 137.5%.
With `CCOc1ccccc1NC(=O)C(C)Cl` (centres unmarked) [6-M10, 2-chloro-N-(2-ethoxyphenyl)propanamide] the “% of control remaining” value was 106.195%.
With `N#CC(=Cc1cc(F)ccc1F)C(=O)NC1CCCCC1` [8-G08, 2-cyano-N-cyclohexyl-3-(2,5-difluorophenyl)prop-2-enamide] the “% of control remaining” value was 64.3983%.
In the case of `O=C(CCl)Nc1cccc(NC(=O)c2ccccc2)c1` [6-A03, N-[3-(2-chloroacetamido)phenyl]benzamide], the “% of control remaining” value is reported as 76.1463%.
For `Cl.O=C(CCl)NC1CCN(Cc2ccccc2)CC1` [5-E19, N-(1-benzylpiperidin-4-yl)-2-chloroacetamide hydrochloride], the “% of control remaining” value was 109.654%.
With `N#CC(C(=O)CCl)=C1NC(=O)c2ccccc2N1` [10-P14, 4-chloro-3-oxo-2-(4-oxo-1,2,3,4-tetrahydroquinazolin-2-ylidene)butanenitrile] the “% of control remaining” value was 93.75%.
`COc1ccc(CNC(=O)CCl)cc1OC` [5-O11, 2-chloro-N-[(3,4-dimethoxyphenyl)methyl]acetamide] was tested, and the “% of control remaining” value was 81.6029%.
For `Cc1cc(C(=O)CCl)c(C)n1-c1ccc(C(F)(F)F)cc1` [10-J14, 2-chloro-1-{2,5-dimethyl-1-[4-(trifluoromethyl)phenyl]-1H-pyrrol-3-yl}ethan-1-one], the “% of control remaining” value was 0%.
`COc1ccccc1NC(=O)c1ccc(NC(=O)CCl)cc1` [4-O17, 4-(2-chloroacetamido)-N-(2-methoxyphenyl)benzamide] was tested, and the “% of control remaining” value was 92.2344%.
In the case of `O=C1C=CC(=O)N1c1ccc(OC(F)F)cc1` [10-P11, 1-[4-(difluoromethoxy)phenyl]-2,5-dihydro-1H-pyrrole-2,5-dione], the “% of control remaining” value is reported as 110.313%.
`COc1ccc(C2=NN(C(=O)CCl)C(c3cccc(C)c3)C2)cc1` (centres unmarked) [4-G20, 2-chloro-1-[3-(4-methoxyphenyl)-5-(3-methylphenyl)-4,5-dihydro-1H-pyrazol-1-yl]ethan-1-one] was tested, and the “% of control remaining” value was 10.2906%.
In the case of `Cc1cc(C)cc(-n2c(C)cc(C(=O)CCl)c2C)c1` [10-E04, 2-chloro-1-[1-(3,5-dimethylphenyl)-2,5-dimethyl-1H-pyrrol-3-yl]ethan-1-one], the “% of control remaining” value is reported as 128.438%.
`C=CC(=O)NCCc1nnc(C)s1` [3-G22, N-[2-(5-methyl-1,3,4-thiadiazol-2-yl)ethyl]prop-2-enamide] was tested, and the “% of control remaining” value was 111.45%.
With `O=C(CCl)N1c2ccccc2Sc2ccc(Cl)cc21` [4-N07, 2-chloro-1-(2-chloro-10H-phenothiazin-10-yl)ethan-1-one] the “% of control remaining” value was 3.049%.
